Experimental data taken from the supplement of paper PMC6555819.

Experiments:
Experiment in all cases: PBM binding z-score (relative to random genomic background probes); higher = stronger binding; sequences stand for … in GC…GCGATTGACAGCGTAGAATGAAGG
[1] = tested on: RARb homodimer (NR concentration 270 nM)
In short: (§1)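 Ligand-free nuclear receptor dimers were bound for 1 h to custom Agilent 4×180K protein-binding microarrays. Detection used antibodies against each partner (one per run). Binding z-scores rest on regression-normalized fluorescence, with random background probes as the reference.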

[2] = tested on: RARg:RXRa (NR concentration 270 nM, RXRa partner concentration 90 nM)
In short: as §1

[3] = tested on: RARg homodimer (NR concentration 270 nM)
In short: as §1

[4] = tested on: RXRa DBDmut IVT, anti-RXR (DBD mutation: RXRa K156A/R161A, NR concentration 90 nM)
In short: as §1

[5] = tested on: RXRa homodimer (NR concentration 180 nM)
In short: as §1

[6] = tested on: THRa:RXRa (NR concentration 90 nM, RXRa partner concentration 90 nM)
In short: as §1

[7] = tested on: THRa homodimer (NR concentration 90 nM)
In short: as §1

[8] = tested on: VDR homodimer (NR concentration 270 nM)
In short: as §1

| Sequence | PBM binding z-score [1] | PBM binding z-score [2] | PBM binding z-score [3] | PBM binding z-score [4] | PBM binding z-score [5] | PBM binding z-score [6] | PBM binding z-score [7] | PBM binding z-score [8] |
| --- | --- | --- | --- | --- | --- | --- | --- | --- |
| GCTGCTAGGTCAAGTTGGTCAGCTAACGGGTACG | 3.78 | 4.49 | 5.42 | 1.81 | 3.03 | 2.96 | 1.13 | 0.704 |
| GATTGTAGATCAAGGTTAAGAAAGACTAAGCTAA | -0.213 | 0.14 | 0.339 | -0.224 | 0.781 | 0.867 | -0.616 | -0.0253 |
| CATCCAGGGTCAGCTAGGCCAGAGTAGGGACGGC | 3.29 | 4.74 | 4.96 | 1.35 | 4.41 | 3.18 | 1.34 | 1.51 |
| TCTGCTAGGCCAACGATGGTCAGCTAATCTGCTA | 0.00128 | -0.269 | 0.329 | -0.26 | -0.518 | -0.441 | -1.26 | -1.49 |
| CCGCCTGGGGCAGAAAGGTTACCATACCATCCGG | 2.37 | 1.47 | 1.32 | -0.959 | 1.55 | 1.03 | -0.231 | 0.052 |
| GCTGCTAGATCAACTGATGGTCAGCTAAAGCTCG | -0.449 | -0.186 | -0.352 | -0.229 | -0.482 | -0.352 | -1.12 | -0.805 |
| CGCCAAAGTTCAACTAAGGTAACGTAAAGCACGC | 4.29 | 5.87 | 6.48 | 4.67 | 4.49 | 5.24 | 2.11 | 3.81 |
| CCAGACAGGTGAGAAGGTAACTCATCCTCGATTA | 0.437 | 0.511 | 0.745 | 0.48 | 0.529 | 0.505 | 0.345 | -0.146 |
| GCATATAGGTAATACAAGGTGAAAGACCGATTGT | 0.665 | 0.88 | 0.835 | 0.075 | 0.929 | 4.12 | 0.583 | -0.0342 |
| CGTCCAAGGTCATTGCTAGGTCAGTGAAAGCATT | 4.96 | 7.64 | 6.66 | 4.51 | 5.45 | 4.38 | 3.31 | 4.55 |
| GCAGACAGGTGGAACGCAGGTAACTCAGGGTGGC | -0.721 | -0.378 | -0.569 | -0.849 | -0.144 | 0.751 | -0.601 | -0.591 |
| TGAATGAGGTTATAAGATCAGAGAACGTTGCAAA | -0.136 | 1.39 | 0.985 | 0.35 | 1.74 | 1.55 | -0.514 | 0.234 |
| CGAACTAGGTCATCCAGGACAGTGATTACATTGA | 1.77 | 4.03 | 5.13 | 2.49 | 3.37 | 3.68 | 2.14 | 2.32 |
| CATACAGGGTCAGCCAGGCCAGAGTAGGGACGGC | 3.14 | 4.58 | 4.31 | 1.4 | 4.58 | 3.36 | 1.19 | 1.78 |
| CTCAAAAGGTCGGTTGAGGTGAGTATACGGATAA | 2.58 | 2.78 | 2.85 | 0.765 | 2.66 | 5.22 | 1.15 | 0.384 |
| AGAACGAGGGCACGCTGAGTTGATAGCGGAGTAG | 1.17 | 1.85 | 2.56 | 1.97 | 1.26 | 1.86 | 0.248 | 2.34 |
| ACTAGTTGGTCAGGTGAGGTCACACACAATTCGG | 4.31 | 4.16 | 4.17 | 1.23 | 4.21 | 4.85 | 5.01 | 4.61 |
| CGTTACGGGTCAAGGTTATAGCACGGGTGGTACG | 3.67 | 4.89 | 4.88 | 0.953 | 5.7 | 3.24 | 0.918 | 1.42 |
| CGAACTAGGTCAAGGACATTGAATCTCCGCACGC | 3.12 | 3.91 | 4.46 | 1.62 | 2.91 | 3.16 | 2.43 | 1.13 |
| CAAACTAGGTCAAGAGGTCAAAGTGCGCTTCCCG | 5.69 | 8.27 | 7.86 | 3.2 | 8.67 | 4.46 | 2.56 | 4.83 |
| ACTAGCAGGCCAAGCTTGGGTCACTCAAACAAAG | 2.07 | 2.09 | 1.49 | -0.187 | 0.849 | 2.18 | 0.602 | -0.227 |
| TCTAGTTGGTCAAAGGTCACACTCTCGAAATGCG | 5.1 | 6.72 | 5.71 | 1.96 | 7.91 | 4.01 | 2.1 | 2.53 |
| CGTCCAAGGTCAGCAGGTCTGTGAAAGCGACGTG | 3.23 | 5.26 | 6.07 | 2.62 | 3.69 | 3.45 | 1.82 | 1.65 |
| ATCTCTAGGTAACAAGTTCATTGAAAGAGAGGAC | 2.29 | 2.04 | 1.72 | 2.49 | 1.8 | 2.14 | 1.24 | 5.08 |
| CCTTACGGGTCACTGACAGGTGATAGCATTTGGA | 3.85 | 5.63 | 4.84 | 2.09 | 6.14 | 3.23 | 0.557 | 1.31 |
| ATCGAAAGTTCGACGAGGTGAGTATACACCGTTT | 1.42 | 1.75 | 1.85 | 1.63 | 1.28 | 2.5 | 0.567 | 1.59 |
| AGAATGAGGTTATTAAGATCATGGAATTGCGGTC | 0.78 | 1.25 | 0.948 | 1.87 | 1.73 | 2.17 | 0.524 | 1.5 |
| TCTGCCAGGTCAACGATGGTCAGCTAATCTGCTA | 3.43 | 4.4 | 5.08 | 1.41 | 3.42 | 3.55 | 1.7 | 0.359 |
| TCATATACGTAAAGGTGAAAGTCGAACGATATGA | 1.53 | 1.65 | 1.22 | 0.638 | 2.1 | 1.13 | -0.853 | -0.424 |
